Experimental data taken from the antibiotic and cytotoxicity screens of Wong et al. (2023).
Out of some 39,000 compounds screened, about 3,300 (8.5%) were called active. The entries come from a sample that favours actives as a whole.

Test system: HepG2
Experiment: cytotoxicity call (relative viability < 0.9)
Details: 10 µM

SMILES | cytotoxicity call
C[C@H]1CN([C@@H](C)CO)C(=O)c2cc(NS(=O)(=O)c3ccc(F)cc3)ccc2O[C@H]1CN(C)Cc1ccc(Cl)c(Cl)c1 | inactive
C[C@H]1CN([C@@H](C)CO)C(=O)Cc2cc(NC(=O)Nc3ccc(C(F)(F)F)cc3)ccc2O[C@@H]1CN(C)C(=O)Nc1ccc(C(F)(F)F)cc1 | inactive
COCC#Cc1cnc2c(c1)C(=O)N([C@@H](C)CO)C[C@@H](C)[C@H](CN(C)S(=O)(=O)c1cccc(OC)c1)O2 | inactive
C[C@@H]1CN([C@@H](C)CO)C(=O)c2cc(C#CCN(C)C)cnc2O[C@@H]1CN(C)C(=O)Nc1cc(F)ccc1F | inactive
CO[C@@H]1CN(C)C(=O)c2ccc(NS(=O)(=O)CC(F)(F)F)cc2OC[C@@H](C)N(Cc2nccs2)C[C@H]1C | inactive
Nc1nc(/C(=N/O)C(=O)N[C@@H]2C(=O)N3C(C(=O)O)=C(/C=C4\CCN([C@@H]5CCNC5)C4=O)CS[C@H]23)ns1 | inactive
Cc1noc(C)c1S(=O)(=O)Nc1cccc2c1O[C@@H](CN(C)S(C)(=O)=O)[C@@H](C)CN([C@@H](C)CO)C2=O | active
C[C@H](CO)N1C[C@H](C)[C@H](CN(C)Cc2ccc(Oc3ccccc3)cc2)Oc2c(NS(=O)(=O)c3ccc(F)cc3)cccc2C1=O | inactive
C[C@@H]1CN([C@@H](C)CO)C(=O)c2cccc(NS(=O)(=O)c3cn(C)cn3)c2O[C@@H]1CN(C)Cc1ccc(C(=O)O)cc1 | inactive
COc1ccc(CN(C)C[C@H]2Oc3c(NC(=O)c4ccc(-c5nccs5)cc4)cccc3C(=O)N([C@@H](C)CO)C[C@H]2C)cc1 | inactive
C[C@@H]1CN([C@H](C)CO)C(=O)CCCn2cc(nn2)CO[C@@H]1CN(C)C(=O)c1ccc(N2CCN(C)CC2)cc1 | inactive
C[C@H]1CN([C@@H](C)CO)C(=O)Cc2cc(NS(=O)(=O)c3cccs3)ccc2O[C@H]1CN(C)Cc1ccc(Oc2ccccc2)cc1 | inactive
Cc1ccc(S(=O)(=O)N[C@@H](Cc2ccccc2)C(=O)NCCCn2cc(-c3cccc(/C=C/C(=O)NO)c3)nn2)cc1 | active
C[C@@H]1CCCCO[C@@H](CN(C)C(=O)NC2CCCCC2)[C@@H](C)CN([C@H](C)CO)C(=O)c2cc(NC(=O)Nc3ccc(C(F)(F)F)cc3)ccc2O1 | active
CC(C)NC(=O)N(C)C[C@H]1OCCCC[C@H](C)Oc2ccc(NC(=O)C3CCCCC3)cc2C(=O)N([C@H](C)CO)C[C@H]1C | inactive
C[C@@H]1CN([C@H](C)CO)C(=O)c2cccc(NC(=O)c3ccncc3)c2O[C@@H]1CN(C)S(=O)(=O)c1cn(C)cn1 | inactive
C[C@@H]1CN([C@@H](C)CO)C(=O)c2cc(NS(=O)(=O)c3ccccc3)ccc2O[C@@H](C)CCCCO[C@@H]1CN(C)C(=O)Nc1cccc2ccccc12 | inactive
COc1ccc(S(=O)(=O)Nc2ccc3c(c2)C(=O)N([C@@H](C)CO)C[C@@H](C)[C@@H](CN(C)Cc2ccc(Cl)c(Cl)c2)O3)cc1 | active
C[C@@H]1CCCCO[C@@H](CN(C)Cc2ccccc2)[C@@H](C)CN([C@@H](C)CO)C(=O)c2cc(NC(=O)NC3CCCCC3)ccc2O1 | active
O=C1CNCCN1C1CCCC1 | inactive
C[C@@H]1CN([C@@H](C)CO)C(=O)Cc2cc(NC(=O)Cn3cnnn3)ccc2O[C@@H]1CN(C)S(=O)(=O)c1ccc(F)cc1 | inactive
C[C@H]1CCCCO[C@@H](CN(C)C(=O)Nc2cccc3ccccc23)[C@@H](C)CN([C@@H](C)CO)C(=O)c2cc(NS(=O)(=O)c3cccs3)ccc2O1 | inactive
N=C(N)SCCN | inactive
COc1ccccc1C#Cc1ccc2c(c1)O[C@@H](CN(C)Cc1cccnc1)[C@H](C)CN([C@@H](C)CO)S2(=O)=O | inactive
CC(=O)N1[C@@H]2Cn3c(ccc(-c4ccccc4)c3=O)[C@H]1[C@@H](C(=O)NCCCN1CCOCC1)[C@@H]2CO | inactive

SMILES | cytotoxicity call
CC(=O)OC[C@@H](OC(C)=O)[C@H](OC(C)=O)[C@H](OC(C)=O)[C@H](OC(C)=O)[C@@H](COC(C)=O)OC(C)=O | inactive
COc1ccc(S(=O)(=O)N(C)C[C@@H]2OCCCC[C@H](C)Oc3ccc(NC(=O)Nc4ccc(C(F)(F)F)cc4)cc3C(=O)N([C@@H](C)CO)C[C@H]2C)cc1 | inactive
C[C@@H]1CCCCO[C@@H](CN(C)C(=O)C2CCCCC2)[C@H](C)CN([C@H](C)CO)C(=O)c2cc(NC(=O)c3ccccc3)ccc2O1 | inactive
Cc1ccc(S(=O)(=O)Nc2ccc3c(c2)C(=O)N([C@@H](C)CO)C[C@H](C)[C@H](CN(C)Cc2ccc4c(c2)OCO4)OCCCC[C@@H](C)O3)cc1 | inactive
C[C@@H]1CN([C@H](C)CO)C(=O)Cc2cc(NC(=O)Nc3ccccc3)ccc2O[C@@H]1CN(C)Cc1ccc(Cl)c(Cl)c1 | active
COc1cccc(CN(C)C[C@@H]2OCc3ccccc3-c3c(n(C)c4ccccc34)C(=O)N([C@@H](C)CO)C[C@H]2C)c1 | inactive
OC[C@H]1CN(Cc2ccccc2)CCO1 | inactive
COc1ccc(S(=O)(=O)Nc2ccc3c(c2)C(=O)N([C@@H](C)CO)C[C@H](C)[C@@H](CN(C)Cc2ccc(Cl)c(Cl)c2)O3)cc1 | inactive
COc1ccc(NC(=O)Nc2ccc3c(c2)C(=O)N([C@@H](C)CO)C[C@@H](C)[C@@H](CN(C)Cc2ccncc2)OCCCC[C@@H](C)O3)cc1 | inactive
Cc1ccc(S(=O)(=O)Nc2ccc3c(c2)C(=O)N([C@@H](C)CO)C[C@@H](C)[C@@H](CN(C)Cc2ccc(Cl)c(Cl)c2)O3)cc1 | active
C[C@@H](NC(=O)c1ccccc1)C(=O)NN | inactive
CCCN(C)C[C@H]1Oc2cc(C#Cc3ccccc3OC)ccc2S(=O)(=O)N([C@@H](C)CO)C[C@H]1C | inactive
COCCOC(=O)N1C(=O)[C@@]2(c3cc(C#CC4=CCCCC4)ccc31)[C@H](c1ccccc1OCCO)N1[C@H](c3ccccc3)[C@H](c3ccccc3)OC(=O)[C@H]1[C@@H]2C(=O)N1CCCCCCC1 | inactive
C[C@@H]1CCCCO[C@H](CN(C)CC2CCCCC2)[C@H](C)CN([C@@H](C)CO)C(=O)c2cc(NS(=O)(=O)c3ccc(Cl)cc3)ccc2O1 | active
COc1ccc(NC(=O)Nc2ccc3c(c2)CC(=O)N([C@H](C)CO)C[C@@H](C)[C@@H](CN(C)S(=O)(=O)c2cn(C)cn2)O3)cc1 | inactive
C[C@H](CO)N1C[C@H](C)[C@H](CN(C)Cc2ccc(Oc3ccccc3)cc2)Oc2c(NC(=O)Nc3ccc(C(F)(F)F)cc3)cccc2C1=O | inactive
C[C@H]1CCCCO[C@H](CN(C)C(=O)Nc2ccc3c(c2)OCO3)[C@@H](C)CN([C@@H](C)CO)C(=O)c2cc(NC(=O)C3CCCCC3)ccc2O1 | inactive
C[C@H]1CN([C@@H](C)CO)C(=O)Cc2cc(NC(=O)Cn3cnnn3)ccc2O[C@H]1CN(C)Cc1ccc(C(=O)O)cc1 | inactive
C[C@@H]1CCCCO[C@H](CN(C)C(=O)Nc2ccc(C(F)(F)F)cc2)[C@H](C)CN([C@H](C)CO)C(=O)c2cc(NS(=O)(=O)c3ccc(F)cc3)ccc2O1 | active
C[C@H]1CN([C@@H](C)CO)C(=O)c2cc(NC(=O)Nc3ccc4c(c3)OCO4)ccc2O[C@H]1CN(C)Cc1ccc(-c2ccccc2)cc1 | inactive
COc1ccc(S(=O)(=O)N(C)C[C@H]2Oc3ccc(NC(=O)Cc4ccccc4)cc3C(=O)N([C@@H](C)CO)C[C@@H]2C)cc1 | inactive
Cc1ccc(S(=O)(=O)N(C)C[C@H]2Oc3cc(C#Cc4ccncc4)ccc3S(=O)(=O)N([C@H](C)CO)C[C@H]2C)cc1 | active
COc1ccc(CN(C)C[C@H]2OCCCC[C@H](C)Oc3ccc(NC(=O)Nc4ccc5c(c4)OCO5)cc3C(=O)N([C@@H](C)CO)C[C@H]2C)cc1 | active
Nc1nc2nc[nH]c2c(=S)[nH]1 [listing 1 of 2 here] | inactive
C[C@@H]1CN([C@H](C)CO)C(=O)c2cc(NC(=O)Cc3ccccc3)ccc2O[C@@H]1CN(C)Cc1ccc(Oc2ccccc2)cc1 | inactive

SMILES | cytotoxicity call
COCC#Cc1cnc2c(c1)C(=O)N([C@H](C)CO)C[C@H](C)[C@@H](CN(C)S(=O)(=O)c1cccc(OC)c1)O2 | inactive
C[C@H](CO)N1C[C@H](C)[C@H](CN(C)Cc2ccc(Cl)c(Cl)c2)OCCCC[C@H](C)Oc2ccc(NC(=O)C3CCCCC3)cc2C1=O | inactive
C[C@@H]1CN([C@H](C)CO)C(=O)c2cc(NC(=O)C3CCCCC3)ccc2O[C@@H](C)CCCCO[C@H]1CN(C)C(=O)C1CCCCC1 | inactive
C[C@H](CO)N1C[C@H](C)[C@H](CN(C)S(=O)(=O)c2ccccc2)Oc2c(NS(C)(=O)=O)cccc2C1=O | inactive
Cc1noc(C)c1S(=O)(=O)Nc1ccc2c(c1)C(=O)N([C@H](C)CO)C[C@@H](C)[C@@H](CN(C)S(=O)(=O)c1c(C)noc1C)O2 | inactive
Cc1cc(C(=O)Nc2cccc3c2O[C@@H](CN(C)C(=O)Nc2ccc4c(c2)OCO4)[C@@H](C)CN([C@@H](C)CO)C3=O)n(C)n1 | active
CO[C@H]1CN(C)C(=O)c2cc(NS(=O)(=O)CC(F)(F)F)ccc2OC[C@@H](C)N(Cc2ccccn2)C[C@@H]1C | inactive
Cc1noc(C)c1S(=O)(=O)Nc1ccc2c(c1)C(=O)N([C@H](C)CO)C[C@H](C)[C@@H](CN(C)C(=O)Nc1ccccc1)OCCCC[C@H](C)O2 | inactive
C[C@H]1CN([C@@H](C)CO)C(=O)c2cccc(NC(=O)Nc3ccc(C(F)(F)F)cc3)c2O[C@H]1CN(C)Cc1ccc(C(=O)Nc2ccccc2N)cc1 | inactive
C[C@H]1CN([C@@H](C)CO)C(=O)c2cc(C#Cc3cccnc3)cnc2O[C@@H]1CN(C)S(=O)(=O)c1ccccc1F | inactive
C[C@@H]1CN([C@@H](C)CO)C(=O)c2cc(-c3cncnc3)cnc2O[C@H]1CN(C)C(=O)Nc1ccc2c(c1)OCO2 | inactive
O=C(C[C@@H]1CC[C@H]2[C@@H](COC[C@@H](O)CN2S(=O)(=O)c2cccc(F)c2)O1)NCc1ccncn1 | inactive
C[C@@H]1CN([C@H](C)CO)C(=O)c2cc(NC(=O)c3ccncc3)ccc2O[C@@H](C)CCCCO[C@H]1CN(C)C(=O)Nc1cccc2ccccc12 | inactive
CC(=O)OC[C@H]1O[C@@H](n2cc(C)c(=O)[nH]c2=O)C[C@@H]1OC(C)=O | inactive
C=CCN1C(=O)[C@@]2(O[C@@H](CCn3cc([C@H](O)c4ccccc4)nn3)[C@H]([Si](C)(C)c3ccc(OC)cc3)[C@H]2C)c2cc(N3C(=O)c4cccc5cccc3c45)ccc21 | inactive
CCS(=O)(=O)N(C)C[C@H]1OCc2ccccc2-c2c(n(C)c3ccccc23)C(=O)N([C@H](C)CO)C[C@H]1C | inactive
C[C@@H]1CN([C@@H](C)CO)C(=O)c2cccc(NC(=O)CCCCCC(=O)Nc3ccccc3N)c2O[C@@H]1CN(C)Cc1ccccc1 | inactive
Cc1noc(C)c1S(=O)(=O)Nc1ccc2c(c1)C(=O)N([C@@H](C)CO)C[C@H](C)[C@@H](CN(C)C(=O)NC(C)C)O2 | inactive
Cc1ccc(S(=O)(=O)N(C)C[C@H]2Oc3ccc(NC(=O)CCCN(C)C)cc3C(=O)N([C@@H](C)CO)C[C@H]2C)cc1 | inactive
COc1ccc(CN(C)C[C@@H]2OCCCC[C@@H](C)Oc3ccc(NC(=O)Nc4cccc5ccccc45)cc3C(=O)N([C@@H](C)CO)C[C@@H]2C)cc1 | inactive
C[C@@H]1CN([C@@H](C)CO)C(=O)Cc2cc(NS(=O)(=O)c3cn(C)cn3)ccc2O[C@@H]1CN(C)Cc1ccc(C(=O)Nc2ccccc2N)cc1 | inactive
Nc1nc2nc[nH]c2c(=S)[nH]1 [listing 2 of 2 here] | active
NCc1nnc2n1CCCCC2 | inactive
